Screens from PubChem.
In the library only some 21% were active in any assay of this set; here they are far more common.
Pf growth 48h: Primary qHTS for delayed death inhibitors of the malarial parasite plastid, 48 hour incubation; hit rate 5.9% among 310,000; P. falciparum luciferase growth in erythrocytes, 48 h; Potency, µM (doses to about 28.7 µM), for inactives: at the top dose activity change, negative = inhibition, hits mostly inhibitors; AID 504832, 2011; further: potency means the concentration at half of the fitted maximal effect; on the % scale 0 is the no-effect control and ±100 the full control effect
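First compound was added to culture medium, then infected red cells at 0.1% parasitemia and 2% hematocrit (final). After incubation at 37 C under 5% CO2, luciferase detection reagent was dispensed and light output recorded.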
CHX counter: Cycloheximide Counterscreen for Small Molecule Inhibitors of Shiga Toxin. cell reporter, cycloheximide protein synthesis inhibition counterscreen. max response, %. hit rate 12% among 300,000. AID 2314, 2010; in the data active means max response mostly above about 13%, no sharp cut-off; inactive means mostly below about 14%; further: read at 38.3 µM for the half of the compounds with a filed dose; 0% is about no effect
Shiga toxin inh: A qHTS for Small Molecule Inhibitors of Shiga Toxin; AID 2315, 2010; Vero cells, Shiga toxin protein synthesis inhibition reporter; hit rate 9.2% among 290,000; inhibition, % at 38.7 µM; in the data active means inhibition mostly above about 28%, no sharp cut-off; inactive means mostly below about 43%; further: 0% is about no effect
Pf growth 96h: Primary qHTS for delayed death inhibitors of the malarial parasite plastid, 96 hour incubation; Potency, µM (titrated, usually from 28.7 µM), for the others: at the highest dose activity change, negative = inhibition, actives largely listed as inhibitors; P. falciparum luciferase reporter growth, 96 h; hit rate 6.9% among 320,000; AID 504834, 2011; further: potency means the concentration at half of the fitted maximal effect; on the % scale 0 is the no-effect control and ±100 the full control effect
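Two parasite generations (96 h, 37 C, 5% CO2) of compound exposure in infected erythrocytes (0.05% parasitemia, 2% hematocrit). Luciferase-reporter P. falciparum; decreased luminescence indicates inhibited growth, aimed at apicoplast-acting delayed death.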
NS1 inh: qHTS Assay for Inhibitors of Influenza NS1 Protein Function. hit rate 0.4% among 270,000. Potency, µM (series often up to 46.1 µM), for the others: at the highest dose activity, positive = more growth; calls by dose curve; further: potency means the concentration at half of the fitted maximal effect; actives are rising curves; nearly all actives have a fitted effect of over 50% in size
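OD600 was taken as the measure of yeast growth restored by compound in an NS1-expressing S. cerevisiae strain. Cells had been washed out of glucose medium and diluted 1:100 into galactose -URA medium, pH 6.0.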
Sm TGR block: qHTS Assay for the Inhibitors of Schistosoma Mansoni Peroxiredoxins | hit rate 3% among 360,000 | Schistosoma mansoni thioredoxin glutathione reductase (TGR), Q962Y6 | purified TGR, DTNB reduction, TNB absorbance 405 nm | Potency, µM (titrated, usually from 114 µM), without a hit: at the top dose activity change, negative = inhibition, most hits filed as inhibitors; further: potency means the concentration at half of the fitted maximal effect; on the % scale 0 is the no-effect control and ±100 the full control effect; nearly all actives have a fitted effect of over 60% in size
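TGR 20 nM + NADPH 100 uM (dispensed conc.), cpd preinc 15 min RT; start with NADPH (500 uM addition) then DTNB (15 mM addition). Kinetic TNB absorbance, 405 nm filter. Four-parameter Hill fit across titration.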
* marks the source's active call; other numbers are inactive results; [ ] = another dose, or the depositor's remark. Unless noted, the call rests on the fitted dose curve; in most records, active means well fitted curve in the direction sought with a large enough effect; inconclusive means small, poorly fitted or top-dose-only effect, or another doubt; inactive means no such curve, though single readings can be large; an effect the other way counts as inactive or inconclusive.

Screening COc1cccc2c(=O)ccoc12 returned Pf growth 48h 14%, CHX counter 12*, Shiga toxin inh 39, Pf growth 96h -4%, NS1 inh -7% and Sm TGR block -3%.
For Clc1ccc(-c2csc(NNC3=NCCCCC3)n2)cc1 the results were Pf growth 48h inconclusive, CHX counter 26*, Shiga toxin inh 18, Pf growth 96h inconclusive, NS1 inh inconclusive and Sm TGR block -22%.
`O=C(CSc1nc(O)cc(=O)n1-c1ccccc1)Nc1ccc2c3c(cccc13)CC2` gave Pf growth 48h inconclusive, CHX counter -2, Shiga toxin inh 2, Pf growth 96h 8.3µM*, NS1 inh inconclusive and Sm TGR block 2%.
N#Cc1c(N)nc2c(c1-c1cccs1)CCCC2 was read as Pf growth 48h 6%, CHX counter 1, Shiga toxin inh -11, Pf growth 96h 17%, NS1 inh -3% and Sm TGR block -6%.
`Cc1ccc(OCc2nc(-c3cccnc3)no2)cc1C` gave Pf growth 48h 19%, CHX counter 25*, Shiga toxin inh 73*, Pf growth 96h 0.41µM*, NS1 inh -39% and Sm TGR block 0%[57.1 µM].
Cc1ccc(NC(=O)c2ccc(OC(=O)c3cc4ccccc4o3)cc2)cc1 was read as Pf growth 48h 204%, CHX counter 40*, Shiga toxin inh 81*, NS1 inh 1% and Sm TGR block -3%.
O=C(NC(=S)Nc1nc(-c2ccc(Br)cc2)cs1)c1cccnc1 was read as Pf growth 48h 13%, CHX counter 1, Shiga toxin inh -7, Pf growth 96h inconclusive, NS1 inh 9% and Sm TGR block -10%.
COc1ccc(NC(=O)CC2C(=O)N(CCc3ccccc3)C(=S)N2Cc2cccnc2)cc1 (centres undefined) was read as Pf growth 48h 12µM*, CHX counter -4, Shiga toxin inh -7, Pf growth 96h 13µM*, NS1 inh -33% and Sm TGR block -2%.
For O=S(=O)(CC(c1ccccc1)N1CCCCC1)c1ccc(Cl)cc1 (centres undefined) the results were Pf growth 48h -4%, CHX counter 1, Shiga toxin inh 6, Pf growth 96h 1%, NS1 inh -4% and Sm TGR block 9%.
O=C(NCC(c1ccco1)N1CCN(c2ccccc2)CC1)C(=O)NC1CCCC1 (centres undefined) was read as Pf growth 48h -22%, Pf growth 96h -5% and Sm TGR block 0%.
For COC(CNC(=O)CN1CCN(Cc2ccc(F)cc2Cl)C1=O)OC the results were Pf growth 48h 7%, CHX counter -3, Shiga toxin inh -2, Pf growth 96h 22%, NS1 inh -1% and Sm TGR block -13%.
For NC(N)=N/N=C/c1ccc(OCc2ccccc2)cc1 the results were Pf growth 48h 1.5µM*, CHX counter -2, Shiga toxin inh 20, Pf growth 96h 1.5µM*, NS1 inh -7% and Sm TGR block -12%.
`Cc1ccc(CNC(=O)C2COc3ccccc3O2)cc1` (centres undefined) gave Pf growth 48h 26%, CHX counter 26*, Shiga toxin inh 35, Pf growth 96h 35%, NS1 inh -2% and Sm TGR block 0%.
For CC1CCCN(CCCOc2ccc(Br)cc2Cl)C1 (centres undefined) the results were Pf growth 48h inconclusive, CHX counter 22*, Shiga toxin inh 41*, Pf growth 96h inconclusive, NS1 inh -4% and Sm TGR block 16%.
`COc1ccc2nc(SCC(N)=O)cc(C)c2c1` gave Pf growth 48h 18%, CHX counter -2, Shiga toxin inh 24, Pf growth 96h -2%[5.75 µM], NS1 inh -5% and Sm TGR block 5%.
`CCOC(=O)c1csc(NC(=O)c2cccs2)n1` gave Pf growth 48h 109%, CHX counter 33*, Shiga toxin inh 103*, Pf growth 96h 67%, NS1 inh -10% and Sm TGR block -14%.
Cc1ccc(N2C(=O)C3C4C=CC(CNC(=S)Nc5ccc(F)cc5)(O4)C3C2=O)cc1 (centres undefined) was read as Pf growth 48h inconclusive, CHX counter 7, Shiga toxin inh -44, Pf growth 96h 5%, NS1 inh -55% and Sm TGR block 3.2µM*.
